Some structures have more than one record in an assay (separate samples or runs), and their calls can disagree. The source made the active and inactive calls. How the source made its calls: active means hit-call score of the fitted dose curve at least 0.9, where 1 is the maximum; inactive means score below 0.9.
Experiments:
[1] = read-out: Interleukin-1 alpha (IL1a), IL1A (gene 3552); assay: BSK_KF3CT_IL1a: BioMAP Diversity Plus: KF3CT Assay for Interleukin-1 alpha (IL1a) Biomarker Activity (AID 2283070); settings: primary human keratinocytes with fibroblasts; actives raise or lower the signal
How it was run: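 Human keratinocyte plus foreskin fibroblast primary co-culture, sampled 24 h after chemical dosing. IL-1a measured by ELISA; responses fitted bidirectionally against DMSO baseline (negative control), so gain or loss of signal both count.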

[2] = read-out: TIMP metallopeptidase inhibitor 2 (TIMP2), TIMP2 (gene 7077); assay: BSK_KF3CT_TIMP2: BioMAP Diversity Plus: KF3CT Assay for TIMP metallopeptidase inhibitor 2 (TIMP2) Biomarker Activity (AID 2283071); settings: primary human keratinocytes with fibroblasts; actives raise or lower the signal
How it was run: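 Keratinocyte–fibroblast co-culture, 24 h exposure; TIMP-2 ELISA, DMSO-normalised bidirectional fit. Parallel SRB (0.1%, TCA-fixed, 560 nm) total-protein staining gauges cytotoxicity.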

[3] = read-out: Transforming growth factor beta 1 (TGFb1), TGFB1 (gene 7040); assay: BSK_KF3CT_TGFb1: BioMAP Diversity Plus: KF3CT Assay for Transforming growth factor beta 1 (TGFb1) Biomarker Activity (AID 2283072); settings: primary human keratinocytes with fibroblasts; actives raise or lower the signal
How it was run: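 Signal changes in either direction, relative to DMSO, define activity here. TGF-b1 is read by ELISA from a human keratinocyte-fibroblast co-culture 24 h post-dose.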

[4] = read-out: C-C motif chemokine 2 (Homo sapiens) (UniProt P13500); assay: BSK_KF3CT_MCP1: BioMAP Diversity Plus: KF3CT Assay for Monocyte Chemoattractant Protein 1 (MCP1/CCL2) Biomarker Activity (AID 2283073); settings: primary human keratinocytes with fibroblasts; actives raise or lower the signal
How it was run: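 Human keratinocyte–foreskin fibroblast co-culture; MCP-1 measured by ELISA 24 h after dosing. Bidirectional fit vs DMSO; cytotoxicity tracked by SRB total protein in parallel cultures.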

[5] = read-out: Matrix Metallopeptidase 9 (MMP9), MMP9 (gene 4318); assay: BSK_KF3CT_MMP9: BioMAP Diversity Plus: KF3CT Assay for Matrix Metallopeptidase 9 (MMP9) Biomarker Activity (AID 2283074); settings: primary human keratinocytes with fibroblasts; actives raise or lower the signal
How it was run: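 Keratinocyte plus foreskin fibroblast human primary skin co-culture was dosed with chemical and MMP-9 was quantified by ELISA 24 h later. Bidirectional curve fitting used DMSO as negative control and activity baseline.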

[6] = read-out: urokinase plasminogen activator (uPA), PLAU (gene 5328); assay: BSK_KF3CT_uPA: BioMAP Diversity Plus: KF3CT Assay for urokinase plasminogen activator (uPA) Biomarker Activity (AID 2283075); settings: primary human keratinocytes with fibroblasts; actives raise or lower the signal
How it was run: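 Human keratinocyte plus foreskin fibroblast primary co-culture exposed to chemical for 24 h. uPA levels were quantified by ELISA, and activity was fitted bidirectionally against a DMSO negative-control baseline.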

[7] = read-out: E-selectin (Homo sapiens) (UniProt P16581); assay: BSK_LPS_Eselectin: BioMAP Diversity Plus: LPS Assay for Eselectin Biomarker Activity (AID 2283077); settings: primary human HUVEC with PBMC; actives raise or lower the signal
How it was run: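 Human umbilical vein endothelial cells co-cultured with PBMC under LPS stimulation; cell-surface E-selectin measured by ELISA 24 h after dosing. Change in either direction versus DMSO, with SRB total-protein staining in parallel cultures for cytotoxicity.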

[8] = read-out: Interleukin-8 (IL8), CXCL8 (gene 3576); assay: BSK_LPS_IL8: BioMAP Diversity Plus: LPS Assay for Interleukin-8 (IL8) Biomarker Activity (AID 2283078); settings: primary human HUVEC with PBMC; actives raise or lower the signal
How it was run: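 Human umbilical vein endothelial cells co-cultured with PBMC, LPS-stimulated, exposed to compound for 24 h. IL-8 quantified by ELISA; fitted in both directions against DMSO, with SRB total-protein staining of parallel cultures for cytotoxicity.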

[9] = BSK_LPS_SRB: Viability Assessment in the BioMAP Diversity Plus: LPS Assay (AID 2283079); settings: primary human HUVEC with PBMC;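 further: total protein by sulforhodamine B absorbance as a cytotoxicity measure; measured one day after compound addition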
How it was run: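 Co-culture of human umbilical vein endothelial cells and PBMC, read 24 h after dosing. Total protein by 0.1% SRB staining after 10% TCA fixation, absorbance at 560 nm; bidirectional fit against DMSO.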

[10] = read-out: Interleukin-1 alpha (IL1a), IL1A (gene 3552); assay: BSK_LPS_IL1a: BioMAP Diversity Plus: LPS Assay for Interleukin-1 alpha (IL1a) Biomarker Activity (AID 2283080); settings: primary human HUVEC with PBMC; actives raise or lower the signal
How it was run: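 Human umbilical vein endothelial cells co-cultured with PBMC and stimulated with LPS; IL-1a measured by ELISA 24 h after dosing. Bidirectional fitting against DMSO; cytotoxicity checked by SRB staining in parallel cultures.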

[11] = read-out: Monocyte Chemoattractant Protein-1 (MCP1), CCL2 (gene 6347); assay: BSK_LPS_MCP1: BioMAP Diversity Plus: LPS Assay for Monocyte Chemoattractant Protein-1 (MCP1) Biomarker Activity (AID 2283081); settings: primary human HUVEC with PBMC; actives raise or lower the signal;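 on AC50: secreted MCP-1 protein quantified by ELISA in culture supernatant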
How it was run: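 Human umbilical vein endothelial cells co-cultured with PBMC, LPS-stimulated; secreted MCP-1 measured by ELISA 24 h after compound addition. Bidirectional curve fitting against DMSO baseline; SRB total-protein staining in parallel cultures for cytotoxicity.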

[12] = BSK_LPS_PGE2: BioMAP Diversity Plus: LPS Assay for Prostaglandin E2 (PGE2) Biomarker Activity (AID 2283082); settings: primary human HUVEC with PBMC; actives raise or lower the signal;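 on AC50: secreted prostaglandin E2 measured by ELISA in LPS-stimulated co-culture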
How it was run: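 Endpoint derived from bidirectional curve fitting versus DMSO of ELISA-measured PGE2 in LPS-stimulated human primary vascular co-culture (HUVEC with PBMC) harvested at 24 h.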

[13] = read-out: Macrophage colony-stimulating factor (MCSF), CSF1 (gene 1435); assay: BSK_LPS_MCSF: BioMAP Diversity Plus: LPS Assay for Macrophage colony-stimulating factor (MCSF) Biomarker Activity (AID 2283083); settings: primary human HUVEC with PBMC; actives raise or lower the signal
How it was run: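 HUVEC–PBMC co-culture, M-CSF measured by ELISA 24 h after chemical dosing. Fitted in both directions relative to DMSO as negative control; overt cytotoxicity assessed by SRB total-protein staining in parallel cultures.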

[14] = read-out: Tissue Factor, F3 (gene 2152); assay: BSK_LPS_TissueFactor: BioMAP Diversity Plus: LPS Assay for Tissue Factor Biomarker Activity (AID 2283084); settings: primary human HUVEC with PBMC; actives raise or lower the signal
How it was run: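 Human umbilical vein endothelial cells co-cultured with PBMC were dosed with compound. Cell-surface CD142 was measured by ELISA 24 h later. Activity was fitted bidirectionally against DMSO, with SRB total-protein staining in parallel cultures for cytotoxicity.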

[15] = read-out: Tumor necrosis factor (Homo sapiens) (UniProt P01375); assay: BSK_LPS_TNFa: BioMAP Diversity Plus: LPS Assay for Tumour Necrosis Factor alpha (TNFa) Biomarker Activity (AID 2283085); settings: primary human HUVEC with PBMC; actives raise or lower the signal;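 on AC50: TNFa protein level quantified by ELISA in the co-culture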
How it was run: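 Primary human vascular co-culture of HUVEC and PBMC; TNFa ELISA 24 h after treatment, analysed as increase or decrease relative to DMSO control.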

[16] = read-out: Vascular cell adhesion molecule 1 (VCAM1), VCAM1 (gene 7412); assay: BSK_LPS_VCAM1: BioMAP Diversity Plus: LPS Assay for Vascular cell adhesion molecule 1 (VCAM1) Biomarker Activity (AID 2283086); settings: primary human HUVEC with PBMC; actives raise or lower the signal
How it was run: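 Primary human vascular co-culture (umbilical vein endothelium plus PBMC) stimulated with LPS received chemical; 24 h later VCAM-1 was read by ELISA. Overt cytotoxicity was assessed by sulforhodamine B staining of parallel cultures at the same time point.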

[17] = read-out: CD38, CD38 (gene 952); assay: BSK_SAg_CD38: BioMAP Diversity Plus: SAg Assay for CD38 Biomarker Activity (AID 2283087); settings: primary human HUVEC with PBMC; actives raise or lower the signal
How it was run: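 Fluorescence ELISA of cell-surface CD38 served as the read-out, with either increase or decrease fitted against DMSO controls. Cells were a human umbilical vein endothelium plus PBMC co-culture under SEB/TSST-1 stimulation, measured 24 h after dosing.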

[18] = read-out: CD40, CD40 (gene 958); assay: BSK_SAg_CD40: BioMAP Diversity Plus: SAg Assay for CD40 Biomarker Activity (AID 2283088); settings: primary human HUVEC with PBMC; actives raise or lower the signal
How it was run: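 HUVEC plus PBMC co-culture, superantigen-activated, with CD40 read by ELISA 24 h after dosing. Curves fitted in both directions against DMSO. Overt cytotoxicity checked by parallel SRB total-protein staining.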

[19] = read-out: CD69, CD69 (gene 969); assay: BSK_SAg_CD69: BioMAP Diversity Plus: SAg Assay for CD69 Biomarker Activity (AID 2283089); settings: primary human HUVEC with PBMC; actives raise or lower the signal;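 on AC50: cell surface CD69 protein quantified by ELISA with fluorescence detection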
How it was run: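 Primary human vascular co-culture (umbilical vein endothelium with peripheral blood mononuclear cells) exposed to test chemical for 24 h. CD69 levels quantified by fluorescence ELISA; DMSO served as negative control for bidirectional fitting.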

[20] = read-out: CD40, CD40 (gene 958); assay: BSK_LPS_CD40: BioMAP Diversity Plus: LPS Assay for CD40 Biomarker Activity (AID 2283076); settings: primary human HUVEC with PBMC; actives raise or lower the signal
How it was run: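 HUVEC plus PBMC co-culture stimulated with LPS; CD40 quantified by ELISA 24 h after compound dosing. Fitting was bidirectional relative to DMSO. SRB staining of parallel cultures flagged overt cytotoxicity.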

Measured: AC50

Chain of E-selectin (Homo sapiens) (P16581 whole entry, looked up): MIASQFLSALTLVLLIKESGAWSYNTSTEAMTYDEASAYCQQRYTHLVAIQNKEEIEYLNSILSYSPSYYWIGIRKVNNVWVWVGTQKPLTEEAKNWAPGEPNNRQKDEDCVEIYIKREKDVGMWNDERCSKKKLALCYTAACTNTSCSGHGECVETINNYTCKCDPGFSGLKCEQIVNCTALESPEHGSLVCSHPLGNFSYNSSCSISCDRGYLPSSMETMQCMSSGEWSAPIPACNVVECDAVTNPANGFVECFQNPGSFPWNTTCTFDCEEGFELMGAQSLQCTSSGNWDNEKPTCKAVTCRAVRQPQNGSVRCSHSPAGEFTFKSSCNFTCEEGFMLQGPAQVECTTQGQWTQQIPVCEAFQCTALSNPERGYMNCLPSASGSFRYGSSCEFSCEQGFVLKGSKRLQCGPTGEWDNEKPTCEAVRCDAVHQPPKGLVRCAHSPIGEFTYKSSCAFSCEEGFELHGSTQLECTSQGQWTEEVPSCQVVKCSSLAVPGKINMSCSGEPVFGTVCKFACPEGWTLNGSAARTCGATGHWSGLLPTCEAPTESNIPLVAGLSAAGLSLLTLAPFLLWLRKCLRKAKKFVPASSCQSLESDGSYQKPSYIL
Chain of Tumor necrosis factor (Homo sapiens) (P01375 whole entry, looked up): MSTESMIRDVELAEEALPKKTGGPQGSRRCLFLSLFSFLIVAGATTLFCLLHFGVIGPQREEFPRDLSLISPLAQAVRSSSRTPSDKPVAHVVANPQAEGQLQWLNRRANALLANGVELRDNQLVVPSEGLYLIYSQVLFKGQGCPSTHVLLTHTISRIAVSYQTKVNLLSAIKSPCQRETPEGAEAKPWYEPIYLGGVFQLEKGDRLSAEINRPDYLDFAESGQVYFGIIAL

S=C(S)NCCNC(=S)S.[Mn+2].[S-]C([S-])=NCCN=C([S-])[S-].[Zn+2]
inactive: [1] | [2] | [3] | [4] | [5] | [6] | [7] | [8] | [9] | [10] | [11] | [12] | [13] | [14] | [15] | [16] | [17] | [18] | [19]
active: [15] 2.39 µM | [16] 8.85 µM

CCSC(=O)N(CC(C)C)CC(C)C
inactive: all assays above

CCCCCCC(C)OC(=O)COc1nc(F)c(Cl)c(N)c1Cl (stereo not given)
inactive: [4] | [5]
active: [1] 33.3 µM | [2] 31.6 µM | [3] 31.3 µM | [6] 20 µM | [20] 29.9 µM | [7] 30.7 µM | [8] 36.8 µM | [9] 38.4 µM | [11] 31 µM | [12] 20.3 µM | [13] 29.8 µM | [14] 35.9 µM | [15] 34.3 µM | [16] 30.8 µM | [17] 30.7 µM | [18] 29.5 µM | [19] 31 µM
